PfHsp90 yeast 2: inhibits growth of yeast expressing Plasmodium falciparum Hsp90; S. cerevisiae expressing PfHsp90, BacTiter-Glo ATP, 48 h; yeast lacking PDR1 and PDR3 efflux regulators; inhibition, % at 9.4 µM; hit rate 0.32% among 310,000; AID 504621;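 active = every replicate shows inhibition above about 80%, whatever the replicate mean, limit read from the data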
tim10-1 inh: inhibits growth of tim10-1 mutant yeast | AID 463190 | S. cerevisiae tim10-1 ts strain growth, BacTiter-Glo, 24 h | hit rate 2.2% among 330,000 | inhibition, % at 20 µM;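 active = inhibition of at least 40%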;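 note: mutant grown at 25 °C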
NALP1 inh: inhibitors of NALP1 inflammasome in yeast. S. cerevisiae NALP1/ASC/caspase-1 growth, X-gal OD620, 72 h. inhibition, % at 10 µM. hit rate 0.61% among 280,000; in the data active = inhibition mostly above about 24%, no sharp cut-off; inactive = mostly below about 32%
TIM10 inh: growth inhibitors of TIM10 yeast strain; AID 463195; S. cerevisiae TIM10 strain growth, BacTiter-Glo luminescence, 24 h; hit rate 1.4% among 330,000; inhibition, % at 10 µM;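 active = inhibition of 40% or more at the single tested concentration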;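 note: wild-type TIM10 isogenic control strain grown at permissive 25 °C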
tim23-1 inh: tim23-1 yeast growth inhibition; S. cerevisiae tim23-1 growth, BacTiter-Glo luminescence, 24 h; inhibition, % at 20 µM; hit rate 1.3% among 330,000;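 active = growth inhibition of the mutant yeast at or above 50%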;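 note: temperature-sensitive mutant grown at 25 °C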
NLRP3 yeast inh: blocks the NALP3 inflammasome reconstituted in yeast. Yeast reconstituted NLRP3/ASC/caspase-1, beta-gal luminescence, 24 h. inhibition, % at 10 µM. hit rate 0.39% among 330,000;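 active = inhibition of 50% or more; inactive = inhibition below 50%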
tim10-1 confirm: tim10-1 yeast growth inhibition, confirmed; shares compounds with tim10-1 inh; inhibition, % at 20 µM; AID 463213; hit rate 56% among 7,400; S. cerevisiae tim10-1 ts strain growth, BacTiter-Glo, 24 h;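 active = inhibition of yeast growth at or above a set limit in either of two repeat tests at 20 µM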;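 note: tim10-1 mutant grown at permissive 25 °C to find synthetic lethal compounds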
TIM10 conf: TIM10 yeast growth inhibition, confirmed; shares compounds with TIM10 inh; S. cerevisiae tim10 strain growth, BacTiter-Glo luminescence, 24 h; inhibition, % at 10 µM; hit rate 63% among 4,600;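 active = inhibition of yeast growth at or above a set limit in either of two replicates at 10 µM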; note: this counterscreen used the strain with wild-type TIM10
Large screens that a line does not name were inactive (follow-up assays come after a bar, where shown). A selection: hits, their analogues and other compounds. The true share with any hit is near 4.2%.

Cc1ccc(NC(=O)Nc2ccc(F)c(Cl)c2)cc1	none
CC(=O)/C(=N\Nc1ccccc1)Sc1nnc(-c2ccccc2)n1-c1ccccc1	tim10-1 inh 44, TIM10 inh 46 | tim10-1 confirm inactive | TIM10 conf inactive
Clc1ccc(CN2CCN(c3ncnc4scc(-c5cccs5)c34)CC2)cc1	tim10-1 inh 43.8, TIM10 inh 43.6 | tim10-1 confirm 37.9 | TIM10 conf 31.9
COc1cc2cc(Oc3ccc4ccc(=O)oc4c3)c(=O)oc2cc1OC(C)=O	none
O=C(CCNc1ccc(Cc2ccncc2)cc1)c1ccc([N+](=O)[O-])cc1	tim10-1 inh 49.3, TIM10 inh 62.0 | tim10-1 confirm 37.2 | TIM10 conf 41.2
CCc1ccc(N2CC(C(=O)OCC(=O)c3c(N)n(CC(C)C)c(=O)n(C)c3=O)CC2=O)cc1 (centres undefined)	none (no result: NALP1 inh)
Nc1nc(-c2ccc(Br)s2)c(Br)s1	tim10-1 inh 54, TIM10 inh 52 | tim10-1 confirm 36 | TIM10 conf inactive
O=C(c1ccccc1)n1c(=O)c(F)cn(COCCBr)c1=O	none
CCOC(=O)C1(CCCc2ccccc2)CCN(C(=O)CCc2cnn(C)c2)CC1	tim10-1 inh 52.9, TIM10 inh 42.7 | tim10-1 confirm 40.7 | TIM10 conf inactive
Cc1ccnc(N2CCC(C(=O)Nc3cccc(C(F)(F)F)c3)CC2)n1	tim10-1 inh 52.3, TIM10 inh 41.8 | tim10-1 confirm 47.9 | TIM10 conf 30.0
Cc1ccc(C(=O)CSC2=C(C#N)C(c3ccco3)C3=C(CC(C)(C)CC3=O)N2)cc1 (centres undefined)	none
Cc1nc(-c2ccccc2)sc1C1(C)CC(c2ccc(OC(F)(F)F)cc2)=NO1 (centres undefined)	none (no result: NALP1 inh)
CCOC(=O)c1ccc(-n2cncn2)nc1	none
COC(=O)/C=C1\OC(c2ccccc2)=CC1=O	tim10-1 inh 42, TIM10 inh 40 (no result: PfHsp90 yeast 2) | tim10-1 confirm inactive | TIM10 conf 32
Cc1c(O)ccc2c3c(c(=O)oc12)CCC(C)C3 (centres undefined)	none (no result: NALP1 inh)
CC(C)(O)C#Cc1ccc(CN2CCN(C3CCCC3)C(CCO)C2)cc1 (centres undefined)	none
COc1ccccc1CNC(=O)C(NS(=O)(=O)c1cccc2nsnc12)C(C)C (centres undefined)	none (no result: NALP1 inh)
O=c1cc(-c2ccccc2)n(S(=O)(=O)c2ccc3ccccc3c2)o1	tim10-1 inh 42, TIM10 inh 64 (no result: NALP1 inh) | tim10-1 confirm 37 | TIM10 conf 44
COc1cc(C(=O)OCC(=O)c2cc(C)n(C)c2C)cc(OC)c1OC	tim10-1 inh 42, TIM10 inh 45 (no result: PfHsp90 yeast 2) | tim10-1 confirm inactive | TIM10 conf inactive
COc1ccc(OC)c(C(=O)/C=C/c2cccnc2)c1	tim10-1 inh 48, TIM10 inh 42 | tim10-1 confirm 32 | TIM10 conf 34
O=C(CNC(=O)c1ccccc1)N/N=C/c1cc(Br)ccc1O	none
CCOC(=O)c1sc(Nc2ccc(C)cc2C)nc1C	tim10-1 inh 48, TIM10 inh 63 | tim10-1 confirm inactive | TIM10 conf 40
CCOC(=O)N1CCN(c2ncnc3c2oc2nc(C(C)C)c4c(c23)CCC4)CC1	tim10-1 inh 44, TIM10 inh 46 (no result: PfHsp90 yeast 2) | tim10-1 confirm 34 | TIM10 conf 37
COCCN(C(=O)COC(=O)c1cccnc1SC)c1c(N)n(Cc2ccccc2)c(=O)[nH]c1=O	none (no result: NALP1 inh)
CNC(=O)Nc1cc(NC(=O)NC)cc(C(F)(F)F)c1	none
CCOC(=O)c1sc(NC(=O)Cc2c(F)cccc2Cl)nc1C	tim10-1 inh 47, TIM10 inh 44 (no result: PfHsp90 yeast 2) | tim10-1 confirm 43 | TIM10 conf 36
CC(C)n1nnnc1SCC(=O)c1ccc2c(c1)OCCO2	none
O=c1[nH]c(N/N=C/c2ccccc2)nc2ccccc12	tim10-1 inh 43.7, TIM10 inh 40.9 (no result: PfHsp90 yeast 2) | tim10-1 confirm 38.4 | TIM10 conf inactive
